# Test results as given in PubChem BioAssay (NCATS).
# Results filed as inconclusive are left out. Entries that show only a call come without a potency. Values without a mark were called inactive. Activity calls are given as the source filed them. The call rests on the fitted dose curve; in most records, active means well fitted inhibition curve with a large enough effect; inconclusive means small, poorly fitted or top-dose-only effect; inactive means flat fitted curve, though single readings scatter.
# System: NIH3T3
# Test: Cytotoxic Profiling of Annotated Libraries Using Quantitative High-Throughput Screening (AID 1296008)
# Settings: Five cell lines viability, CellTiter-Glo ATP luminescence, 48-72 h; max response: active compounds read low
# Method in brief: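 Compounds were pin-transferred onto cells and incubated 48 or 72 hr at 37 degree Celsius, 95% humidity. CellTiter-Glo was added, plates sat 10 min at room temperature, then ATP-coupled luminescence was imaged as the viability read-out.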
# Further: nearly all actives have a fitted effect of over 60% in size.
# Potency means the concentration at half of the fitted maximal effect.
Structure (SMILES),max response [%],outcome,Potency
O=C(OCc1ccccc1)c1ccccc1,0.848,–,–
CS(=O)(=O)c1ccc(-n2nc(C(F)(F)F)cc2-c2ccc(F)cc2)cc1,-2.48,–,–
CN(C)c1ccc(N=NS(=O)(=O)O)cc1,2.87,–,–
C#C[C@]1(O)CC[C@H]2[C@@H]3CCc4cc(O)ccc4[C@H]3CC[C@@]21C,-26.3,–,–
NS(=O)(=O)c1ccc(-n2nc(C(F)(F)F)cc2-c2ccc(Cl)cc2)cc1,-15.5,–,–
COc1cc(NC(C)CCCN)c2ncccc2c1 (stereo not given),–,inactive,–
CCCCCCCCCCCCCCCCCC(=O)O,-5.96,–,–
COC(=O)C1=C(C)NC(C)=C(C(=O)OCC(C)C)C1c1ccccc1[N+](=O)[O-] (stereo not given),-5.79,–,–
CCN(CC)CCCCNc1ncc2cc(-c3c(Cl)cccc3Cl)c(NC(=O)NC(C)(C)C)nc2n1,–,–,1.16 µM (active)
COc1ccc(-c2cc(=S)ss2)cc1,–,inactive,–
CCCCC1C(=O)N(c2ccccc2)N(c2ccc(O)cc2)C1=O (stereo not given),–,–,15 µM (active)
CN(C)[C@@H]1C(=O)C(C(=O)NCN2CCCC2)=C(O)[C@@]2(O)C(=O)C3=C(O)c4c(O)cccc4[C@@](C)(O)C3C[C@@H]12 (stereo not given in full),1.26,–,–
c1ccc(CCNc2nc(-c3ccccc3)cs2)cc1,-13.6,–,–
CC(N)C(=O)OC(C)(C)Cc1ccc(Cl)cc1 (stereo not given),-1.5,–,–
Fc1ccc2[nH]c(CN3CCN(c4ccccn4)CC3)cc2c1,-28.5,–,–
CCCCCCOc1ccccc1C(N)=O,-8.29,–,–
CCCC(=O)OC[C@@H](OC(=O)CCC)[C@@H](OC(=O)CCC)[C@H](Cn1c2nc(=O)[nH]c(=O)c-2nc2cc(C)c(C)cc21)OC(=O)CCC,–,inactive,–
Cc1c(C(=O)O)c(O)cc2c1C(=O)c1c(O)c([C@@H]3O[C@H](CO)[C@@H](O)[C@H](O)[C@H]3O)c(O)c(O)c1C2=O,-21.1,–,–
CCCCN(CC)c1nc(C)nc2c1c(C)cn2-c1c(C)cc(C)cc1C,-2.65,–,–
O=C(O)Cc1cccc(-c2cc(CCCCCCc3ccc(O[C@H]4O[C@H](CO)[C@@H](O)[C@H](O)[C@@H]4O)c(-c4cccc(CC(=O)O)c4)c3)ccc2O[C@H]2O[C@H](CO)[C@@H](O)[C@H](O)[C@@H]2O)c1,2.37,–,–
COC(=O)C1=C(C)NC(C)=C(C(=O)OCC(C)=O)C1c1ccccc1[N+](=O)[O-] (stereo not given),-4.97,–,–

# System: HACAT
# Test: qHTS assay to identify novel small-molecules to repurpose for Merkel cell carcinoma treatment (AID 1296009)
# Settings: MCC and control cell lines, CellTiter-Glo viability, 72 h; at 44.8 µM (top of the series) unless noted
# Method in brief: (§1)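 qHTS format: cells treated with library compounds in DMSO across 8 (NPC) or 11 (MIPE) concentrations. Readout after 72 hr at 37 degree celsius was CellTiter-Glo luminescence.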
row,Structure (SMILES),outcome
1,O=Cc1ccc(O)c(O)c1O,inactive
2,CS(=O)(=O)c1ccc(-n2nc(C(F)(F)F)cc2-c2ccc(F)cc2)cc1,inactive
3,NS(=O)(=O)c1ccc(-n2nc(C(F)(F)F)cc2-c2ccc(Cl)cc2)cc1,inactive
4,COc1cc(NC(C)CCCN)c2ncccc2c1 (stereo not given),inactive
5,CCCCCCCCCCCCCCCCCC(=O)O,inactive
6,COc1ccc(-c2cc(=S)ss2)cc1,inactive
7,CC1(C)S[C@@H]2[C@H](NC(=O)[C@H](N)c3ccccc3)C(=O)N2[C@H]1C(=O)O,inactive
8,c1ccc(CCNc2nc(-c3ccccc3)cs2)cc1,inactive
9,Cc1cc(O)c2ccccc2c1O,inactive
10,CC(N)C(=O)OC(C)(C)Cc1ccc(Cl)cc1 (stereo not given),inactive
11,Clc1ccccc1-c1nc(-c2ccncc2)no1,inactive
12,COC(=O)C1=C(C)NC(C)=C(C(=O)OCC(C)=O)C1c1ccccc1[N+](=O)[O-] (stereo not given),inactive

# System: MCC-13
# Test: as above
# Settings: MCC and control cell lines, CellTiter-Glo viability, 72 h; series mostly up to 46 µM
# Method in brief: as §1
Structure (SMILES),Potency,"activity change, negative = cytotoxicity"
Cc1[nH]cnc1CN1CCc2c(c3ccccc3n2C)C1=O,inactive,–
O=Cc1ccc(O)c(O)c1O,inactive,–
O=C(OCc1ccccc1)c1ccccc1,inactive,–
CN(C)c1ccc(N=NS(=O)(=O)O)cc1,inactive,–
COc1cc(NC(C)CCCN)c2ncccc2c1 (stereo not given),16.8 µM (active),–
CCCCCCCCCCCCCCCCCC(=O)O,inactive,–
O=C(O)/C=C\C(=O)O,inactive,–
COc1ccc(-c2cc(=S)ss2)cc1,inactive,–
CCCCC1C(=O)N(c2ccccc2)N(c2ccc(O)cc2)C1=O (stereo not given),9.44 µM (active),–
CC1(C)S[C@@H]2[C@H](NC(=O)[C@H](N)c3ccccc3)C(=O)N2[C@H]1C(=O)O,inactive,–
CN(C)[C@@H]1C(=O)C(C(=O)NCN2CCCC2)=C(O)[C@@]2(O)C(=O)C3=C(O)c4c(O)cccc4[C@@](C)(O)C3C[C@@H]12 (stereo not given in full),inactive,–
c1ccc(CCNc2nc(-c3ccccc3)cs2)cc1,inactive,–
Cc1cc(O)c2ccccc2c1O,inactive,–
CC(N)C(=O)OC(C)(C)Cc1ccc(Cl)cc1 (stereo not given),inactive,–
CCCCCCOc1ccccc1C(N)=O,inactive,–
Clc1ccccc1-c1nc(-c2ccncc2)no1,inactive,–
Nc1nc2ccc([N+](=O)[O-])cc2s1,inactive,–
Oc1c(Br)cc(Br)c2cccnc12,inactive,–
CCCC(=O)OC[C@@H](OC(=O)CCC)[C@@H](OC(=O)CCC)[C@H](Cn1c2nc(=O)[nH]c(=O)c-2nc2cc(C)c(C)cc21)OC(=O)CCC,inactive,–
O=c1cc(-c2ccccc2)oc2ccccc12,inactive,–
Cc1c(C(=O)O)c(O)cc2c1C(=O)c1c(O)c([C@@H]3O[C@H](CO)[C@@H](O)[C@H](O)[C@H]3O)c(O)c(O)c1C2=O,inactive,–
O=C(O)Cc1cccc(-c2cc(CCCCCCc3ccc(O[C@H]4O[C@H](CO)[C@@H](O)[C@H](O)[C@@H]4O)c(-c4cccc(CC(=O)O)c4)c3)ccc2O[C@H]2O[C@H](CO)[C@@H](O)[C@H](O)[C@@H]2O)c1,–,9.04% [at 0.597 µM]
